# Measured values as given in PubChem BioAssay (EPA / NIEHS).
# Values joined by “and” are separate entries in the source; they are usually repeats but may differ in a detail not shown here. Equal entries are not always repeated. Inconclusive results are not listed. Active and inactive are the calls of the source. Rule for the calls, unless noted: active = hit-call score of the fitted dose curve at least 0.9, where 1 is the maximum; inconclusive = response in the unintended direction; inactive = score below 0.9. *1 amine or outer side, *2 acyl side, *3 side chain or, on linkers, in order; H or OH if unused. Where a SMILES comes first, the peptide text is derived from it. Bridges are numbered along the chain shown (N, C = ends). Roman numbers before positions name the chains, in order. [ ]: non-standard residue; d: D form. Actinocin(9to1) = Cc1c2oc3c(C)ccc(C(=O)[*:1])c3nc-2c(C(=O)[*:2])c(N)c1=O; NMeV = CN[C@H](C(=O)O)C(C)C; Sar = CNCC(=O)O
# Tests used:
# [1] = molecular target: Cellular tumor antigen p53 (Homo sapiens) (UniProt P04637); experiment: TOX21_p53_BLA_p2_ratio: Tox21 HCT-116 p53 Agonism Beta-lactamase Assay, Ratio, Phase 2 (AID 2283592)
# Method in brief: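 Read-out is the blue/green (460/530 nm, 405 nm excitation) ratio after 2 h CCF4-AM loading, fitted as gain versus DMSO. Compounds, pinned at 217-fold dilution from DMSO stocks, stayed 16 h on HCT-116 beta-lactamase reporter cells seeded 5 h earlier.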
# [2] = TOX21_p53_BLA_p3_viability: Viability Assessment in the Tox21 HCT-116 p53 Agonism Beta-lactamase Assay, Phase 3 (AID 2283593);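 note: cells exposed to compound for 16 h before reading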
# Method in brief: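 Cellular ATP was quantified by CellTiter-Glo luminescence, read after 30 min at room temperature. Beforehand, HCT116 cells (4000/well) received compound 5 h post-seeding, 217-fold diluted from DMSO, then incubated 16 h at 37C.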
# [3] = molecular target: Cellular tumor antigen p53 (Homo sapiens) (UniProt P04637); experiment: TOX21_p53_BLA_p3_ratio: Tox21 HCT-116 p53 Agonism Beta-lactamase Assay, Ratio, Phase 3 (AID 2283596)
# Method in brief: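 Cells were seeded at 4000/well, rested 5 h at 37C, then dosed with DMSO compound solutions (217-fold dilution) for 16 h. CCF4-AM substrate was loaded for 2 h at room temperature, and the 460/530 nm emission ratio was fitted for gain of signal versus DMSO.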
# [4] = TOX21_p53_BLA_p4_viability: Viability Assessment in the Tox21 HCT-116 p53 Agonism Beta-lactamase Assay, Phase 4 (AID 2283597);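 note: hits lower the luminescence signal meaning cytotoxicity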
# Method in brief: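 Cytotoxicity as reduced cellular ATP (CellTiter-Glo luminescence, 30 min room temperature), measured in the same wells following the CCF4 FRET p53 reading. Human HCT-116 cells received compounds in DMSO (217-fold dilution) for 16 h.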
# [5] = molecular target: Cellular tumor antigen p53 (Homo sapiens) (UniProt P04637); experiment: TOX21_p53_BLA_p5_ratio: Tox21 HCT-116 p53 Agonism Beta-lactamase Assay, Ratio, Phase 5 (AID 2283599)
# Method in brief: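 Beta-lactamase reporter ratio (blue 460 nm over green 530 nm, 405 nm excitation) after 2 h CCF4-AM loading, in HCT-116 cells exposed 16 h at 37 C to compounds pinned at 217-fold dilution. Increases relative to DMSO baseline scored.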
# [6] = molecular target: Cellular tumor antigen p53 (Homo sapiens) (UniProt P04637); experiment: TOX21_p53_BLA_p4_ratio: Tox21 HCT-116 p53 Agonism Beta-lactamase Assay, Ratio, Phase 4 (AID 2283601)
# Method in brief: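 Signal is the blue/green (460nm/530nm) ratio of cleaved versus uncleaved CCF4-AM substrate, read after 2 h substrate loading. Cells were HCT116 carrying the p53-responsive beta-lactamase reporter, dosed 16 h at 37C, 5% CO2; CellTiter-Glo measured in parallel.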
# [7] = TOX21_p53_BLA_p5_viability: Viability Assessment in the Tox21 HCT-116 p53 Agonism Beta-lactamase Assay, Phase 5 (AID 2283600)
# Method in brief: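 Viability came from CellTiter-Glo ATP luminescence, read after 30 min at room temperature. Before this, HCT-116 p53-bla cells (4000/well) had 16 hours of compound exposure at 37C, with DMSO stocks diluted 217-fold on transfer.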
# [8] = tested on: Brachyury (BRA) Protein Expression, Deisenroth Lab, TBXT (gene 6862); experiment: CCTE_Deisenroth_DEVTOX-GLR_legacy_Bra: (Legacy) CCTE's DevTox GLR-Endo Assay Evaluation of Brachyury (BRA) Protein Expression, Deisenroth Lab (AID 2284329; active = hit-call score of the fitted dose curve at least 0.9, where 1 is the maximum; inactive = score below 0.9)
# Method in brief: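 Percent Bra-positive cells, scored by high-content imaging against a threshold of 5x BMAD over the undifferentiated control median, with the 0.2% DMSO median subtracted. RUES2-GLR cultures were dosed twice at 24 h intervals across a 48 h differentiation, at 1 nM–200 uM in ten steps, with n=4 replicates.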
# [9] = CCTE_Deisenroth_DEVTOX-GLR_legacy_CellCount: (Legacy) Viability Assessment in CCTE's DevTox GLR-Endo Assay, Deisenroth Lab (AID 2284331; active = hit-call score of the fitted dose curve at least 0.9, where 1 is the maximum; inactive = score below 0.9); conditions: actives raise or lower the signal
# Method in brief: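 Viability is taken from imaged nuclei counts in fixed RUES2-GLR cultures after 48 h of differentiation under two 24 h-spaced chemical exposures, 10 concentrations from 1 nM to 200 uM, gain or loss versus DMSO baseline.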
# [10] = tested on: SRY-box transcription factor 17 (SOX17) Protein Expression, Deisenroth Lab, SOX17 (gene 64321); experiment: CCTE_Deisenroth_DEVTOX-GLR_legacy_Sox17: (Legacy) CCTE's DevTox GLR-Endo Assay Evaluation of SRY-box transcription factor 17 (SOX17) Protein Expression, Deisenroth Lab (AID 2284341; active = hit-call score of the fitted dose curve at least 0.9, where 1 is the maximum; inactive = score below 0.9); conditions: actives raise or lower the signal
# Method in brief: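 Endoderm-differentiation readout in RUES2-GLR human pluripotent cells at 48 h, concentrations spanning 1 nM - 200 uM. Sox17-positive cells divided by total cell count; gain or loss relative to DMSO solvent control, n=4 experimental replicates.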
# [11] = tested on: SRY-box transcription factor 2 (SOX2) Protein Expression, Deisenroth Lab, SOX2 (gene 6657); experiment: CCTE_Deisenroth_DEVTOX-GLR_legacy_Sox2: (Legacy) CCTE's DevTox GLR-Endo Assay Evaluation of SRY-box transcription factor 2 (SOX2) Protein Expression, Deisenroth Lab (AID 2284346; active = hit-call score of the fitted dose curve at least 0.9, where 1 is the maximum; inactive = score below 0.9)
# Method in brief: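 Percent Sox2-positive cells was scored by high-content imaging of 5 fields per well. Positivity cutoff was 5x BMAD over the directed endoderm control, and the DMSO median was subtracted. Cells were RUES2-GLR, dosed twice at 24-h intervals over 48 h of differentiation (1 nM-200 uM).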
# [12] = tested on: SRY-box transcription factor 2 (SOX2) Protein Expression, Deisenroth Lab, SOX2 (gene 6657); experiment: CCTE_Deisenroth_DEVTOX-GLR_Endo_SOX2: CCTE's DevTox GLR-Endo Assay Evaluation of SRY-box transcription factor 2 (SOX2) Protein Expression, Deisenroth Lab (AID 2284412)
# Method in brief: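 Endpoint is percent SOX2-positive cells (SOX2+ count/total cells) minus 0.2% DMSO control, from high-content imaging of fixed, nuclear-stained RUES2-GLR cells. Dosing twice at 24 h intervals over 48 h differentiation, 1 nM–200 uM in 10 points.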
# [13] = tested on: SRY-box transcription factor 17 (SOX17) Protein Expression, Deisenroth Lab, SOX17 (gene 64321); experiment: CCTE_Deisenroth_DEVTOX-GLR_Endo_SOX17: CCTE's DevTox GLR-Endo Assay Evaluation of SRY-box transcription factor 17 (SOX17) Protein Expression, Deisenroth Lab (AID 2284413; active = hit-call score of the fitted dose curve at least 0.9, where 1 is the maximum; inactive = score below 0.9)
# Method in brief: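 RUES2-GLR human pluripotent cells were seeded 24 h, then differentiated toward endoderm for 48 h with two chemical exposures 24 h apart (10-point series, 1 nM - 200 uM). Nuclei-stained fixed cells were imaged; endpoint is percent change in SOX17+ cells versus 0.2% DMSO.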
# [14] = tested on: Brachyury (BRA) Protein Expression, TBXT (gene 6862); experiment: CCTE_Deisenroth_DEVTOX-GLR_Endo_BRA: CCTE's DevTox GLR-Endo Assay Evaluation of Brachyury (BRA) Protein Expression, Deisenroth Lab (AID 2284417; active = hit-call score of the fitted dose curve at least 0.9, where 1 is the maximum; inactive = score below 0.9)
# Method in brief: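 Read-out: BRA+ cell count divided by total cell count by high-content imaging (5 fields per well), expressed relative to 0.2% DMSO solvent control. RUES2-GLR cells dosed twice over a 48 h differentiation; concentrations 1 nM - 200 uM.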
# [15] = CCTE_Deisenroth_DEVTOX-GLR_Endo_CellCount: Viability Assessment in CCTE's DevTox GLR-Endo Assay, Deisenroth Lab (AID 2284420; active = hit-call score of the fitted dose curve at least 0.9, where 1 is the maximum; inactive = score below 0.9)
# Method in brief: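 Percent change in nuclear-stain cell counts versus 0.2% DMSO, from high-content imaging over 5 fields per well. Over a 48 h endoderm differentiation, RUES2-GLR cells received two doses 24 h apart across a 1 nM–200 uM series, with n=4.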
# Sequence of Cellular tumor antigen p53 (Homo sapiens) (P04637 whole entry, looked up): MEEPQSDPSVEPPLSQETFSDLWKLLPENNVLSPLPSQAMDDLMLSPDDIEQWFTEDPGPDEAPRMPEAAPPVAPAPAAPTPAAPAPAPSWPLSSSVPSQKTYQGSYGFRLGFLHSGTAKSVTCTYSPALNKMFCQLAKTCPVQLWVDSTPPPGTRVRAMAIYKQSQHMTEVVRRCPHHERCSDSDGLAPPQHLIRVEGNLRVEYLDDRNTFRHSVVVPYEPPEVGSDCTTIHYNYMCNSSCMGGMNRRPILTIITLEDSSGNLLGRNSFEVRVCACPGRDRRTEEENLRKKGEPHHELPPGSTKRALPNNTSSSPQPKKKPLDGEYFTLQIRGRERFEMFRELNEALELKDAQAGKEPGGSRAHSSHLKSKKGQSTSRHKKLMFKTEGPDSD
smiles,measurement,setting,value
CC(C)=C1CC[C@@H](C)CC1=O,outcome,[1],inactive
same,outcome,[2],inactive
same,outcome,[3],inactive
same,outcome,[4],inactive
same,outcome,[5],inactive
same,outcome,[6],inactive
Clc1cc(Cl)cc(Cl)c1,outcome,[1],inactive
same,outcome,[2],inactive
same,outcome,[3],inactive
same,outcome,[4],inactive
same,outcome,[7],inactive
same,outcome,[6],inactive
CC(=O)NC(Cc1ccccc1)C(=O)O (centres undefined),outcome,[1],inactive
same,outcome,[2],inactive
same,outcome,[3],inactive
same,outcome,[4],inactive
same,outcome,[7],inactive
same,outcome,[6],inactive
O=C(O)c1c2ccccc2cc2ccccc12,outcome,[1],inactive
same,outcome,[2],inactive
same,outcome,[3],inactive
same,outcome,[4],inactive
same,outcome,[7],inactive
same,outcome,[6],inactive
CC(=O)Oc1c(C)cc(OCC(O)CNC(C)C)c(C)c1C (centres undefined),outcome,[1],inactive
same,outcome,[2],inactive
same,outcome,[3],inactive
same,outcome,[4],inactive
same,outcome,[6],inactive
CCCCC(O)c1ccccc1 (centres undefined),outcome,[1],inactive
same,AC50,[2],30600 nM (active)
same,outcome,[3],inactive
same,outcome,[4],inactive
same,outcome,[7],inactive
same,outcome,[6],inactive
CC(CO)Oc1ccccc1 (centres undefined),outcome,[1],inactive
same,outcome,[2],inactive
same,outcome,[3],inactive
same,outcome,[4],inactive
same,outcome,[5],inactive
same,outcome,[6],inactive
NCCCC[C@H](N[C@@H](CCc1ccccc1)C(=O)O)C(=O)N1CCC[C@H]1C(=O)O,outcome,[1],inactive
same,outcome,[2],inactive
same,outcome,[3],inactive
same,outcome,[4],inactive
same,outcome,[7],inactive
same,outcome,[6],inactive
CO[Si](CCCNCCC[Si](OC)(OC)OC)(OC)OC,outcome,[1],inactive
same,outcome,[2],inactive
same,outcome,[3],inactive
same,outcome,[4],inactive
same,outcome,[7],inactive
same,outcome,[6],inactive
CCCCCCCCCCC[C@@H](C[C@@H]1OC(=O)[C@H]1CCCCCC)OC(=O)[C@H](CC(C)C)NC=O,outcome,[1],inactive
same,outcome,[2],inactive
same,outcome,[3],inactive
same,outcome,[4],inactive
same,outcome,[5],inactive
same,outcome,[6],inactive
CC/C=C\C/C=C\C/C=C\C/C=C\C/C=C\CCCC(=O)O,outcome,[1],inactive
same,outcome,[2],inactive
same,outcome,[3],inactive
same,outcome,[4],inactive
same,outcome,[7],inactive
same,outcome,[6],inactive
"Cc1c2oc3c(C)ccc(C(=O)N[C@@H]4C(=O)N[C@H](C(C)C)C(=O)N5CCC[C@H]5C(=O)N(C)CC(=O)N(C)[C@@H](C(C)C)C(=O)O[C@@H]4C)c3nc-2c(C(=O)N[C@@H]2C(=O)N[C@H](C(C)C)C(=O)N3CCC[C@H]3C(=O)N(C)CC(=O)N(C)[C@@H](C(C)C)C(=O)O[C@@H]2C)c(N)c1=O (I: T[dV]P[Sar][NMeV] / II: T[dV]P[Sar][NMeV]; ester I:1-I:C, II:1-II:C; linker I:N-II:N via Actinocin(9to1))",AC50,[1],0.163 nM (active) and 3.91 nM (active)
same,AC50,[2],40600 nM (active)
same,AC50,[3],0.165 nM (active) and 4.24 nM (active)
same,outcome,[4],inactive
same,AC50,[5],0.0328 nM (active) and 7.71 nM (active)
same,AC50,[6],0.262 nM (active) and 3.61 nM (active)
same,AC50,[8],1.54 nM (active)
same,AC50,[9],0.297 nM (active)
same,AC50,[10],0.544 nM (active)
same,AC50,[11],2.31 nM (active)
same,AC50,[12],1.62 nM (active)
same,AC50,[13],0.0442 nM (active)
same,AC50,[14],1.08 nM (active)
same,AC50,[15],0.0148 nM (active)
